# In ChEMBL document CHEMBL1157539, “Thousands of chemical starting points for antimalarial lead identification” (Nature, 2010):
# Tested on: HepG2
# Assay: GSK_TCMDC: Percent inhibition of human HepG2 cell line. Test compounds present at 10uM.
# Format: functional
row,Structure (SMILES),Inhibition
1,OC(Cn1ccnc1)(c1ccc(Cl)cc1Cl)C1CCCCC1 (stereo not given),7%
2,CC(C)[C@@H](C(=O)NCc1cccc(C(F)(F)F)c1)N1C(=O)CCC1C(=O)Nc1ccc([N+](=O)[O-])cc1 (stereo not given in full),0%
3,Nc1nc(N)c2c(ccc3c2ccn3Cc2ccc(OCc3ccccc3)cc2)n1,5%
4,CCC1CCCCN1S(=O)(=O)c1ccc(NC(=O)c2cc(C)on2)cc1 (stereo not given),0%
5,Cl.O=C(Nc1ccc2nccc(N3CCN4CCC[C@H]4C3)c2c1)c1ccc(Cl)c(Cl)c1,18%
6,CN(C)Cc1ccc2cc(NC(=O)c3ccc(-c4ccc(Cl)cc4)cc3)ccc2n1.O=C(O)C(F)(F)F,60%
7,O=C(Nc1ccc(Br)cc1)N(CCN1CCOCC1)CC(O)COc1ccc(Cl)c(F)c1.O=C(O)C(F)(F)F (stereo not given),3%
8,O=C(O)c1cc(OCC(O)COc2ccc(O)c(C(=O)O)c2)ccc1O,9%
9,N#CCCN1CCN(Cc2cccc(-c3ccc(-c4nc5cc(F)ccc5[nH]4)cc3)c2)CC1.O=C(O)C(F)(F)F,18%
10,COc1ccc(C(=O)Nc2cc(Br)c3c(c2)CNCC3)cc1Br.Cl,25%
11,Cc1nc(N2CCC(C)CC2)c2c3c(sc2n1)CCCC3,13%
12,CC(C)(CNC(=O)C1CCN(Cc2ccc(Cl)cc2)CC1)c1nc(-c2ccc(Cl)c(O)c2)c(-c2ccncc2)[nH]1.Cl,36%
13,COc1c(C=NNc2nc(=Nc3ccccc3)[nH]c(=Nc3ccccc3)[nH]2)ccc(Br)c1O,63%
14,CCOC(=O)c1ccc(NC(=O)Nc2ccc(-c3cccc(-c4nc5ccccc5[nH]4)c3)cc2)cc1,94%
15,CC(C)c1ccc(CN2CCC(CNC(=O)c3cc(-c4ccc(N(C)C)cc4)cs3)C2)cc1.O=C(O)C(F)(F)F (stereo not given),36%
16,O=C(/C=C/c1ccc(Cl)c(Cl)c1)NCCCCCN1CCCN(C(=O)Nc2cccc(C(F)(F)F)c2)CC1,45%
17,NC1CCN(Cc2ccc(-c3ccc(-c4nc5cc(F)ccc5[nH]4)s3)cc2)C1.O=C(O)C(F)(F)F (stereo not given),32%
18,CS(=O)(=O)O.FC(F)(F)COc1ccc2ccccc2c1CCNCCCCNCCc1c(OCC(F)(F)F)ccc2ccccc12,99%
19,O=C(Nc1ccc(C(=O)Oc2ccc(-c3ccccc3)cc2)cc1)N[C@@H](Cc1ccc(O)cc1)C(=O)NC1CCN(Cc2ccc(O)cc2)C1.O=C(O)C(F)(F)F (stereo not given in full),0%
20,Cc1noc(C)c1-c1cccc(CNCc2ccc(-c3ccc(-c4nc5cc(C(F)(F)F)ccc5[nH]4)s3)cc2)c1.O=C(O)C(F)(F)F,54%

row,Structure (SMILES),Inhibition
1,CN(C)CCNCc1ccc(-c2ccc3c(Nc4ccc(F)cc4Cl)ccnc3c2)o1,31%
2,N=C(N)NC(=O)Nc1ccc(Cl)c(Cl)c1,29%
3,CCNc1cc(C)nc(Nc2ccc(NC(=O)C3CCCC3)cc2)n1,13%
4,CCC(CSC1CCCCC1)N(C)CCN(C)C(CC)CSC1CCCCC1.Cl (stereo not given),84%
5,O=C(Nc1ccccc1Cc1ccccc1)c1ccccc1C(F)(F)F,0%
6,COC(=O)c1cccc(CNCc2cccc(-c3ccc(-c4nc5cc(C(F)(F)F)ccc5[nH]4)cc3)c2)c1.O=C(O)C(F)(F)F,13%
7,CC(C)CCCC(C)(C)NC[C@@H](O)[C@H](Cc1ccccc1)NC(=O)c1cccc(OCC2CC2)c1,99%
8,CC1CN(Cc2csc(Nc3ccccc3)n2)CC(C)O1 (stereo not given),4%
9,O=C(COc1ccc(F)cc1)NC1CCN(c2ccnc3cc(Cl)ccc23)C1.O=C(O)C(F)(F)F (stereo not given),24%
10,CCN(CC)CCN(Cc1ccc(-c2ccc(C(F)(F)F)cc2)cc1)C(=O)Cn1c(SCc2ccc(F)cc2)nc(=O)c2ccccc21.O=C(O)C(O)C(O)C(=O)O,47%
11,Cl.c1ccc(Oc2ccc(Nc3ccnc4cc(-c5ccc(CN6CCNCC6)o5)ccc34)cc2)nc1,7%
12,Cc1nc(C)c(-c2ccc(S(=O)(=O)c3ccc(Cl)cc3)cc2)c(O)c1Cl,0%
13,Cc1nc(-c2cccc(Nc3nccc(NCC(O)c4ccc(C(F)(F)F)cc4)n3)c2)cs1 (stereo not given),33%
14,CN1CCCN(Cc2cccc(-c3cccc(NC(=O)c4ccc(Cl)cc4)c3)c2)CC1.O=C(O)C(F)(F)F,35%
15,CCNC(=O)Nc1cccc(-c2cccc(-c3nc4cccc(C)c4[nH]3)c2)c1,7%
16,CCCCCCNc1cc(C)nc(NC(=N)Nc2cccc(C(F)(F)F)c2)n1,44%
17,COc1ccc(Br)cc1/C=C/C(=O)Nc1cccc(C2CCCN(C)C2)c1.O=CO (stereo not given),12%
18,Cc1cccc2nc(-c3ccc(-c4cccc(C(=O)N5CCCCC5C(C)O)c4)s3)[nH]c12 (stereo not given),27%
19,Cc1cc(C2CCN(CCCCNC(=O)c3ccc(-c4ccc(C(F)(F)F)cc4)cc3)CC2)c(C)cc1OCCO,31%
20,COc1ccc(Nc2nc(N3CCCC3)c3ccccc3n2)cc1.Cl,40%
